Records with an inconclusive call do not appear. Entries that show only a call come without a potency. Calls of active or inactive are those of the source. Unless noted, the call rests on the fitted dose curve; in most records, active means well fitted curve in the direction sought with a large enough effect; inconclusive means small, poorly fitted or top-dose-only effect, or another doubt; inactive means no such curve, though single readings can be large; an effect the other way counts as inactive or inconclusive.
Tests used:
[1] = qHTS Assay for Identification of Small Molecule Agonists for NFkB Signaling Pathway. (AID 624478);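 further: compounds tested together with TNF alpha at its EC50 of 10 pM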
In short: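 Activators were sought in reporter cells stimulated at the TNF alpha EC50 (10 pM final). Compound and cytokine were co-incubated 5 hours at 37 C before beta-lactamase substrate detection by dual-emission fluorescence.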

[2] = qHTS Assay for Identification of Small Molecule Antagonists for NFkB Signaling Pathway. (AID 624479; calls by dose curve;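 further: pathway stimulated with TNF alpha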; further: potency means the concentration at half of the fitted maximal effect)
[3] = Cell Proliferation Assay against the TMD8 Cell Line (AID 651645); conditions: TMD8 DLBCL cell line proliferation/viability; at 46.1 µM (top of the series) unless noted;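 further: cells exposed to compound for 48 h before reading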
In short: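 Cell viability of the ABC DLBCL line TMD8 is measured by CellTiter-Glo luminescence following a 48-hour incubation with compound. Percent activity uses DMSO as 100% and 9.2 uM bortezomib (final) as 0%.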

[4] = Cell Proliferation Assay against the HBL1 Cell Line (AID 651646); conditions: HBL1 DLBCL cells; at 46.1 µM (top of the series) unless noted;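 further: cells exposed to compound for 48 h before reading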
In short: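 After a 48 h incubation of 500 HBL1 cells/well in phenol red-free RPMI plus 5% FBS, relative luciferase units from CellTiter-Glo gave percent activity against DMSO and 9.2 uM bortezomib (final) controls.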

[5] = Cell Proliferation Assay against the TMD8 Cell Line (Caspase readout at 8 hrs) (AID 651713)
In short: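 Caspase 3/7 activation in ABC DLBCL TMD8 cells is measured by luminescence after an 8 h compound exposure at 37C. Relative light units are scaled between DMSO (0%) and 9.2 uM final bortezomib (100%).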

[6] = Cytotoxicity counterscreen for NFkB agonists and antagonists (AID 624476); further: potency means the concentration at half of the fitted maximal effect
[7] = Cell Proliferation Assay against the TMD8 Cell Line (Caspase readout at 16 hrs) (AID 651712)
In short: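 16 h, 37 °C, TMD8 (500 cells/well), RPMI/5% FBS no phenol red; Caspase-Glo 3/7, 15 min RT, luminescence; %act: DMSO 0, bortezomib 9.2 uM final 100.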

Row | Compound | outcome [1] | Potency [2] | viability (% of control) [3] | viability, percent of control [4] | Potency [5] | Potency [6] | Potency [7]
1 | COc1cc(F)c(F)c(Nc2ccc(I)cc2F)c1NS(=O)(=O)C1(C[C@H](O)CO)CC1 | inactive | 5.95 µM (active) | 69.3% | 62.4% | inactive | – | –
2 | C/C(=C\C(=O)Nc1ccccc1C(=O)O)c1ccc2ccccc2c1 | inactive | – | 53.7% | 70.3% | inactive | – | –
3 | COCCNCCCn1c(C(=O)CF)c(-c2ccc(C)cc2)c2c(N)ncnc21 | – | inactive | 75.8% | 86.2% | inactive | inactive | –
4 | CCn1c(-c2nonc2N)nc2c(C#CC(C)(C)O)ncc(OC[C@H]3CCCNC3)c21 | inactive | – | 22.8% | 70.2% | – | – | –
5 | CC[C@H](Nc1ncnc2nc[nH]c12)c1nc2cccc(F)c2c(=O)n1-c1ccccc1 | inactive | inactive | 19.3% | 68.9% | inactive | – | –
6 | Cc1cc(SCc2sc(-c3ccc(C(F)(F)F)cc3)nc2C)ccc1OCC(=O)O | inactive | – | 88.2% | 114% | inactive | – | –
7 | COc1cc2nccc(Oc3ccc(NC(=O)NC4CC4)c(Cl)c3)c2cc1C(N)=O | inactive | 18.8 µM (active) | 30.4% | 83.1% | inactive | – | inactive
8 | c1ccc(-c2nn3c(c2-c2ccnc4cc(OCCN5CCOCC5)ccc24)CCC3)nc1 | inactive | – | 41.4% | 77.9% | inactive | inactive | –
9 | CCCCCCCc1ccc(CCc2cccc(O)c2C(=O)O)cc1 | inactive | – | 64.1% | 51.5% | inactive | 23.5 µM (active) | –
10 | Cc1cc2c(F)c(Oc3ncnn4cc(OC[C@@H](C)O)c(C)c34)ccc2[nH]1 | inactive | – | 42.5% | 34.5% | inactive | – | –
11 | CN(C)c1ccc(C2Nc3ccc4ccccc4c3C3=C2C(=O)CC(C)(C)C3)cc1Br (stereo not given) | inactive | – | 64.8% | 69.1% | inactive | inactive | –
12 | CC1(C)CNc2cc(NC(=O)c3cccnc3NCc3ccncc3)ccc21 | inactive | – | 49.2% | 86% | inactive | inactive | –
13 | CN(C)c1ccc(Nc2nc(N)n(C(=O)c3c(F)cccc3F)n2)cc1 | inactive | 14.9 µM (active) | 28.9% | 46.5% | inactive | – | –
14 | Cc1cccc(-c2nn(C(=S)Nc3ccccc3)cc2-c2ccnc3ccccc23)n1 | inactive | – | 60.3% | 94.2% | inactive | inactive | –
15 | Cc1c(CCOc2ccc(C(=O)O)cc2)c2cc(Cl)ccc2n1C(c1ccccc1)c1ccccc1 | inactive | – | 79.3% | 34.4% | inactive | – | –
16 | O=C(Nc1cccnc1)N1CCC(Cc2cccc(Oc3ccc(C(F)(F)F)cn3)c2)CC1 | inactive | – | 36.7% | 46.1% | – | – | –
17 | COc1ccc(-c2c(-c3ccc(O)cc3O)n[nH]c2C)cc1 | inactive | – | 86.4% | 72.3% | inactive | inactive | –
18 | Cc1cc(C=c2sc3nc4ccccc4n3c2=O)c(C)n1-c1ccccc1 | inactive | inactive | 43.9% | 43.7% | inactive | – | –
19 | OCCC#Cc1nc(-c2ccc(F)cc2)c(-c2ccncc2)n1CCCc1ccccc1 | inactive | 14.9 µM (active) | 67.4% | 55.3% | – | – | –
20 | CC(C)(C)OC(=O)CN(Cc1ccc(Cl)cc1)Cc1ccc([N+](=O)[O-])s1 | inactive | inactive | 7.07% | 47% | inactive | – | –
21 | Cc1ccc(-n2nc(C(C)(C)C)cc2NC(=O)Nc2ccc(OCCN3CCOCC3)c3ccccc23)cc1 | inactive | – | 66.7% | 65.5% | inactive | inactive | –
22 | CCC(C)n1ncn(-c2ccc(N3CCN(c4ccc(OC[C@H]5CO[C@](Cn6cncn6)(c6ccc(Cl)cc6Cl)O5)cc4)CC3)cc2)c1=O (stereo not given in full) | – | – | 77.9% | 77% | inactive | – | inactive
23 | CCC(C)(C)C(=O)O[C@H]1C[C@@H](C)C=C2C=C[C@H](C)[C@H](CC[C@@H]3C[C@@H](O)CC(=O)O3)[C@H]21 | – | – | 80.7% [at 15.4 µM] | 94.3% [at 15.4 µM] | – | – | inactive
24 | O=C(O)c1ccc(-c2c[nH]c3ccc(-c4ccccc4)cc23)cc1C1CCCC1 | inactive | 14.9 µM (active) | 83.2% | 93.3% | inactive | – | inactive
25 | O=C(NOC[C@H](O)CO)c1ccc(F)c(F)c1Nc1ccc(I)cc1F | inactive | inactive | 79.1% | – | inactive | – | inactive
26 | Nc1cccc(S(=O)(=O)N2CCCN(S(=O)(=O)c3ccc4c(c3)OCCO4)CC2)c1 | inactive | – | 46.2% | 78.2% | inactive | inactive | –

— PubChem BioAssay (NCATS)
